Test results from PubChem BioAssay (NCI).
The panel holds about 83,000 compounds, 20% with a hit somewhere; the sample as a whole holds those more often.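 Negative percent growth values reflect cell death: -40 means 40% of the cells present at the start died, and -100 means all died.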 Unmarked numbers belong to inactive results. Activity calls are given as the source filed them. The calls were made as follows: active = growth percent below 10; inactive = the rest.

test system: HL-60(TB) leukemia; experiment: NCI-60 one-dose screen, 48 h (100 = growth as untreated, 0 = no growth, -100 = all killed); conditions: 10 µM unless noted

Row | SMILES | growth
1 | O=C1CCC(N2C(=O)c3cccc(NCCCC4CCN(CCNC(=O)c5cc6c(o5)C(=O)c5ccccc5C6=O)CC4)c3C2=O)C(=O)N1 (stereo not given) | 6.69% (active)
2 | CCCCCCCCCCN(CCCCCCCCCC)CC(=O)c1ccc2cc(Br)c3ccccc3c2c1 | -62.2% (active)
3 | COc1ccc(-c2[nH]nc(N)c2-c2cc(OC)c3c(c2)OCO3)cc1 | 20.5%
4 | CC1(O)CCC(Nc2cc(-c3ccc(C(F)(F)F)cc3)c(C#N)c3nc4ccccc4n23)CC1 (stereo not given) | 63%
5 | OC(CCCCCCCCC(O)CN1CCc2ccccc2C1)CN1CCc2ccccc2C1 (stereo not given) | 95.1%
6 | O=C(NO)c1ccc(Cn2c(=O)n(CCc3ccc(O)cc3)c(=O)c3ccccc32)cc1 | 89.3%
7 | CC(=O)NCCCS(=O)(=O)O | 102%
8 | COc1ccc(/C=c2\nc3n(-c4ccccc4)c4nc5c6c(sc5c(=N)n4n-3c2=O)CCCC6)cc1 | 101%
9 | FC(F)(F)c1[nH]ncc1-c1nc2ccc3[nH]ncc3c2c2c1CCCC2 | -32.3% (active)
10 | COc1ccc2c(c1)c(-c1nonc1-c1cn(C)c3ccc(OC)cc13)cn2C | -1.01% (active)
11 | CN1C(=O)CNC(=O)[C@H](NC(=O)c2nc3ccccc3cc2O)CSSC[C@H]1C(=O)NCCc1nc2ccccc2cc1O | -36.8% (active)
12 | O=C(CCn1cnc2c(cc(-c3ccccc3)n2-c2ccccc2)c1=O)Nc1ccc(F)cc1 | 86.6%
13 | COc1ccc(C2C3=C(COC3=O)N(CCO)c3cc4c(cc32)CCC4)cc1OC (stereo not given) | 0.0588% (active)
14 | C/C1=C\CCC2(C)OC2CC2CCC(C)(O)C(CC1)C2(C)C (stereo not given) | 142%
15 | CCn1cc(C(=O)N/N=C/c2cccc(F)c2)c(=O)c2cc(F)c(N3CCNC(C)C3)c(F)c21 (stereo not given) | 65.5%
16 | COc1ccc(NC(=O)Cc2nc3nc4sc(C)c(C)c4c(=O)n3[nH]2)cc1 | 109%
17 | O=C(Nc1ccccc1)c1cc(Cl)ccc1O | 29.6%
18 | O=C(NNC(=S)Nc1ccccc1)c1ccccn1 | -6.25% (active)
19 | CC(NC(=O)CCl)c1ccccc1 (stereo not given) | 83.4%
20 | COc1ccc(-c2cc3c(oc2=O)-c2ccccc2OC3OC(C)=O)cc1 (stereo not given) | 85.8%

Row | SMILES | growth
21 | CNc1nc2c(s1)C(c1cc(F)ccc1F)CC(=O)N2 (stereo not given) | 46.7%
22 | N=c1c2c(-c3ccccc3)c(-c3ccccc3)oc2ncn1NC(=O)c1cccnc1 | 99.7%
23 | Oc1ccccc1-c1nnc(CNc2ccc(Cl)cc2)o1 | 4.56% (active)
24 | Nc1ccc(Cl)c([N+](=O)[O-])c1 | 118%
25 | CCCCCCCCN1C(=O)/C(=c2\sc3n(c2=O)C2C(NN=3)N(CC)C(=O)N2CC)c2ccccc21 (stereo not given) | 114%
26 | COC(=O)c1ccc(NC(N)=NCC(C)(C)COc2ccc(C(F)(F)F)cc2)nc1 | -49% (active)
27 | NCCNc1nc(Nc2ccc(-c3nc4ccccc4[nH]3)cc2)c2cn[nH]c2n1 | 91.9%
28 | CC(=O)OCCC(C)CCC=C(C)C (stereo not given) | 108%
29 | COC(=O)c1c[nH]c2cc(OC(C)C)c(OC(C)C)cc2c1=O | 106%
30 | COc1ccc2c(OCc3nnc4ccc(-c5ccccc5)nn34)ccnc2c1 | 106% [2.5 µM]
31 | CCN(CC)CCCC(C)Nc1c(C)cnc2cc(Cl)c(C)cc12 (stereo not given) | 65.9%
32 | CCn1cc(CNc2ccc(C(=O)Nc3cc4cc(OC)c(OC)cc4c(C)n3)cc2)cn1 | 32.8%
33 | CC(=O)c1ccc2c(c1)C1C=CCC1[C@H](c1cc3c(cc1Br)OCO3)N2 (stereo not given in full) | -45.3% (active)
34 | Cc1ccc(/C=N/NC(=O)CSc2nc3ccccc3c(=O)n2Cc2ccc(S(N)(=O)=O)cc2)cc1 | 97.8%
35 | CS(=O)(=O)Nc1cc(-c2ccc3ncnc(Nc4ccc5c(cnn5Cc5cccnc5)c4)c3c2)cnc1Cl | 33.6%
36 | CC1=C2CC/C(C)=C/CC[C@]3(C)O[C@H]3CC/C(C)=C/[C@H]2OC1 | 86.5%
37 | COc1ccc(-c2nsc3c2NC(=O)CC3c2cccc(OC)c2)cc1 (stereo not given) | 6.13% (active)
38 | Clc1ccc([I+]c2ccc(Cl)cc2Cl)c(Cl)c1 | -38.3% (active)
39 | Cc1c(O)cccc1O | 110%
40 | CC1(C)CC[C@]2(C(=O)N[C@H](CO)Cc3ccccc3)CC[C@]3(C)C(=CC[C@@H]4[C@@]5(C)CCCNC(C)(C)[C@@H]5CC[C@]43C)[C@@H]2C1 | 31.2%
